Counter-ions that a name gives are not always drawn. ± gives the standard deviation of the averaged measurements. The full ranking holds about 2,000 compounds; the median of “relative cell viability vs DMSO, compound + 0.2 uM CuET” is about 1, and the lowest 2% start at about 0.25. The sample as a whole holds a higher share of the lowest values than the screen did.

The test relates to TE10. Description: relative cell viability vs DMSO, compound + 0.2 uM CuET (fraction); TE10 is an esophageal squamous carcinoma line; higher = less cytotoxic. The note with it: 2 µM; co-treatment: CuET (bis(diethyldithiocarbamate)copper) 0.2 uM; 48 h. How it is done: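 TE10 ESCC cells (1,000/well, 384-well plates) were treated with Selleck bioactive library compounds at 2 uM combined with 0.2 uM CuET (copper diethyldithiocarbamate) for 48 h. Viability was read by CellTiter-Glo and expressed relative to DMSO wells. Two technical replicates (A, B).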
As to `CCN1CCN(C(=O)Cc2ccc(Nc3ncc(F)c(Nc4ccc(C(=O)Nc5ccccc5Cl)cc4)n3)cc2)CC1` [Aurora A Inhibitor I], the relative cell viability is 0.182 ± 0.01. With `NCC(O)c1ccc(O)cc1` (racemic) [(+,-)-Octopamine HCl], the relative cell viability was determined as 0.697 ± 0.56.

On to `N#CC(C#N)=Cc1ccc(O)c(O)c1`, for which the relative cell viability worked out at 0.937 ± 0.14.

As to `C[C@@H]1CC[C@H]2[C@@H](C)C(=O)O[C@@H]3O[C@@]4(C)CC[C@@H]1[C@]32OO4` [Artemisinin], the relative cell viability turned out to be 1.08 ± 0.11.

Consider `CC(C)=CCC[C@]1(C)C=Cc2c(O)c3c(c(CC=C(C)C)c2O1)O[C@]12C(=C[C@@H]4C[C@H]1C(C)(C)O[C@@]2(C/C=C(/C)C(=O)O)C4=O)C3=O` [Gambogic Acid], for which the relative cell viability was 0.2853 ± 0.00092. Turning to `CC1=C(O)C(=O)C=C2C1=CC=C1[C@@]2(C)CC[C@@]2(C)[C@@H]3C[C@](C)(C(=O)O)CC[C@]3(C)CC[C@]12C` [Celastrol], the relative cell viability was found to be 0.154 ± 0.0064. Under `C=C[C@H]1CN2CC[C@H]1C[C@H]2[C@H](O)c1ccnc2ccccc12` [Cinchonidine] stands 1.03 ± 0.057; under `CC(=O)OC12COC1CC(O)C1(C)C(=O)C(O)C3=C(C)C(O)CC(O)(C(OC(=O)c4ccccc4)C21)C3(C)C` (stereo not given) [10-Deacetylbaccatin-III], 0.849 ± 0.011. Under `O=c1cccc2n1C[C@@H]1CNC[C@H]2C1` [Cytisine] stands 1.07 ± 0.033; under `Cc1cc(C(=O)CN2CCCC2)c(C)n1-c1ccc(F)cc1`, 0.959 ± 0.085.
